Source: PubChem
Hits are enriched below; roughly 2.2% of the tested compounds scored in any of these assays.
KLF5 inhibitor = kruppel-like factor 5 inhibition; DLD-1 KLF5 promoter-luciferase reporter, luminescence; inhibition, % at 5 µM; actives 0.23% (n = 290,000); AID 1700;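 active = inhibition above a per-plate limit of that plate's mean compound inhibition plus 3 SD, cut at about 60% in these data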;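 note: higher means less KLF5 promoter-driven luciferase light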
BaF3 tox = reduces parental Ba/F3 cell viability, JAK2V617F counter-screen. CellTiter-Glo ATP luminescence. inhibition, % at 5.6 µM. actives 1.1% (n = 220,000). AID 1486;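 active = inhibition above a per-campaign cutoff, the mean inhibition of all tested compounds plus 3 SD, cut at about 27% in these data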
APP 5UTR inh = APP translation inhibition; SH-SY5Y APP 5'UTR-luciferase reporter, luminescence; inhibition, % at 2 µM; actives 0.82% (n = 190,000); AID 1285;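 active = inhibition above a set limit, derived from the sample mean plus 3 SD, cut at about 45% in these data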
IEC-6 tox = IEC-6 cytotoxicity, counter-screen for KLF5 inhibitors; inhibition, % at 5 µM; actives 0.78% (n = 290,000); AID 1825; luminescence viability
aSyn 5UTR inh = MLPCN primary screen, SNCA 5' untranslated region; alpha-synuclein 5'UTR reporter, inhibitor activity; actives 0.82% (n = 300,000); inhibition, % (tested at 7.5 µM); AID 1813; in the data active = inhibition above about 60%;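 note: H4 neuroglioblastoma cells stably carrying SNCA 5'UTR luciferase fusion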
Ba/F3 V617F tox = reduce viability of Ba/F3 cells dependent on JAK2V617F; Ba/F3 EpoR-JAK2V617F viability, ATP luminescence; inhibition, % at 5.6 µM; actives 1.1% (n = 220,000);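 active = inhibition above the campaign mean plus 3 SD over all tested compounds, cut at about 24% in these data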;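 note: cytokine-independent growth of Ba/F3 cells driven by EpoR plus mutant JAK2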
IEC-6 cytotox cf = confirmation of cytotoxic compounds in rat IEC-6 intestinal epithelial cells | actives 63% (n = 1,900) | AID 1907 | IEC-6 rat intestinal epithelial viability, luminescence | shares compounds with IEC-6 tox | inhibition, % at 5 µM
Large screens that a line does not name were inactive (follow-up assays come after a bar, where shown). Cut-off read from the data, not from the text of the source, unless noted: active = inhibition above about 22%; inactive = the rest.

O=C(NCCCN1CCCC1=O)[C@H](CSCc1ccccc1)N1Cc2ccccc2C1=O	none (no result: APP 5UTR inh)
COc1ccc(C(=O)Nn2c(SCC(=O)NC3CCCCC3)nc3ccccc3c2=O)cc1	none
CCOC(=O)C1=C(c2ccccc2)N=C2SCC(=O)N2C1c1ccc(OC)c(OC)c1 (configuration not stated)	none
COc1ccccc1N1CCN(C(=O)CN2C(=O)C3CCCCC3C2=O)CC1 (configuration not stated)	none
CSc1cccc(NC(=O)Nc2nc3c(C)cccc3s2)c1	none (no result: APP 5UTR inh)
Cc1ccc(S(=O)(=O)Nc2cccc3cccnc23)cc1	IEC-6 tox 32, aSyn 5UTR inh 63 | IEC-6 cytotox cf 100
Cc1ccccc1OCC(O)CNC1CCC(NCC(O)COc2ccccc2C)CC1 (configuration not stated)	IEC-6 tox 101, aSyn 5UTR inh 99 (no result: BaF3 tox, APP 5UTR inh, Ba/F3 V617F tox) | IEC-6 cytotox cf 101
O=C(Nn1cc(C(=O)Nc2ccccc2F)c2ccccc2c1=O)c1cnccn1	IEC-6 tox 52 | IEC-6 cytotox cf inactive
COc1ccc(C2c3cc(OC)c(OC)cc3CCN2S(C)(=O)=O)cc1OC (configuration not stated)	BaF3 tox 58, IEC-6 tox 36, Ba/F3 V617F tox 75 | IEC-6 cytotox cf inactive
COc1ccc(S(=O)(=O)Nc2cc3c(C(C)=O)c(C)oc3c3ccccc23)cc1	BaF3 tox 78, APP 5UTR inh 92, IEC-6 tox 83, aSyn 5UTR inh 82, Ba/F3 V617F tox 79 | IEC-6 cytotox cf 55
COc1cc2ncnc(NCc3ccc(F)cc3)c2cc1OC	IEC-6 tox 25.4 (no result: BaF3 tox, APP 5UTR inh, Ba/F3 V617F tox) | IEC-6 cytotox cf 32.0
CN(C)CCCN(C(=O)COc1ccccc1)c1nc2ccc(F)cc2s1	none
CCOC(=O)C1CCN(C(=O)CSc2nnc(-c3ccco3)n2-c2ccccc2)CC1	none
COc1ccc(N2C(=O)CCC(C(=O)N3CCCCC3)C2c2ccc(F)cc2)cc1 (configuration not stated)	none
Cc1nnc(SCC(=O)Nc2nsc(-c3ccccc3)n2)s1	none
C=C1C(=O)[C@@]23[C@H](O)C[C@@H]4C(C)(C)CC[C@H](O)[C@@]4(C)[C@@H]2CC[C@@H]1[C@H]3O	BaF3 tox 92, APP 5UTR inh 84, IEC-6 tox 65, Ba/F3 V617F tox 98 | IEC-6 cytotox cf 44
O=C(CSc1nnc(COc2ccc(Br)cc2)o1)N1CCOCC1	none
COc1c(O)c(O)c2oc(-c3ccccc3)cc(=O)c2c1OC	none
O=C1NC(=S)N/C1=C\c1cccnc1	none (no result: APP 5UTR inh)
CCc1cc2ccc(C)c(C)c2nc1SCC(=O)Nc1cc(C)on1	IEC-6 tox 35 (no result: BaF3 tox, APP 5UTR inh, Ba/F3 V617F tox) | IEC-6 cytotox cf 32
CC1Sc2ccc(S(=O)(=O)NCc3ccccc3)cc2NC1=O (configuration not stated)	none (no result: BaF3 tox, APP 5UTR inh, Ba/F3 V617F tox)
COc1cc(NS(=O)(=O)c2ccc(C)cc2)c2ncccc2c1	IEC-6 tox 79, aSyn 5UTR inh 69 | IEC-6 cytotox cf 74
NCC(=O)Nc1ccc(Cl)cc1C(=O)c1ccc[nH]1	BaF3 tox 37.5, IEC-6 tox 31.0, Ba/F3 V617F tox 58.3 (no result: APP 5UTR inh) | IEC-6 cytotox cf inactive
Cc1cc(NC(=O)CSc2nnc(-c3ccccc3)o2)no1	IEC-6 tox 29 | IEC-6 cytotox cf inactive
CCOC(=O)N1CCN(C(=O)c2ccccc2-c2ccccc2)CC1	BaF3 tox 47, IEC-6 tox 40, Ba/F3 V617F tox 53 | IEC-6 cytotox cf 35
COc1cccc(-c2cc(C(F)(F)F)n3nc(N)nc3n2)c1	none
CCOc1ccc(N(CC(=O)Nc2ccccc2OC)S(=O)(=O)c2ccccc2)cc1	IEC-6 tox 78.0, aSyn 5UTR inh 123.4 (no result: BaF3 tox, APP 5UTR inh, Ba/F3 V617F tox) | IEC-6 cytotox cf 53.1
CN1C(=O)/C(=C/c2cn(CC(=O)NCc3ccco3)c3ccccc23)NC1=S	none
CCn1c(C)c(C)c2cc(C(=O)N3CCc4ccccc4C3)ccc21	IEC-6 tox 46.2 (no result: BaF3 tox, APP 5UTR inh, Ba/F3 V617F tox) | IEC-6 cytotox cf 29.7
Cc1cc(C(=O)COC(=O)CN(C)S(=O)(=O)c2ccc(Cl)cc2)c(C)n1CC1CCCO1 (configuration not stated)	none
COC(=O)C1=C(C)C(c2ccc(OC)cc2OC)NC(=O)N1 (configuration not stated)	none
COCC(=O)N1CCCC(CNS(=O)(=O)c2ccc(OC)cc2)C1 (configuration not stated)	none
CCCC(=O)NC(Nc1ccc(S(=O)(=O)Nc2ncccn2)cc1)(C(=O)OCC)C(F)(F)F (configuration not stated)	none
Cc1cccc2cc(C#N)c(SCC(=O)N3CC(=O)Nc4ccccc43)nc12	BaF3 tox 89, APP 5UTR inh 96, IEC-6 tox 93, aSyn 5UTR inh 110, Ba/F3 V617F tox 85 | IEC-6 cytotox cf 74
O=C(COc1ccccc1)Nc1ccc(S(=O)(=O)Nc2ncccn2)cc1	none
CCn1c(=O)c2c(nc3n2CC(C)CN3CCc2ccccc2)n(C)c1=O (configuration not stated)	none
Cc1[nH]n2c(=O)cc(C(C)(C)C)nc2c1-c1ccccc1	IEC-6 tox 33.5 | IEC-6 cytotox cf 35.3
O=C(Nc1cc(Cl)ccc1-n1cncn1)c1cc(S(=O)(=O)N2CCOCC2)ccc1F	IEC-6 tox 26.4 (no result: BaF3 tox, APP 5UTR inh, Ba/F3 V617F tox) | IEC-6 cytotox cf inactive
NCCCNc1nc(N)c([N+](=O)[O-])c(NC2CCCCC2)n1	IEC-6 tox 46.5 (no result: BaF3 tox, APP 5UTR inh, Ba/F3 V617F tox) | IEC-6 cytotox cf 43.2
CC(=O)c1sc(NC(=O)CCS(=O)(=O)c2ccc(C)cc2)nc1C	none (no result: KLF5 inhibitor, BaF3 tox, APP 5UTR inh, IEC-6 tox, Ba/F3 V617F tox)
COc1cc(NC(=O)c2noc(C)c2[N+](=O)[O-])c(OC)cc1Cl	IEC-6 tox 64 (no result: BaF3 tox, APP 5UTR inh, Ba/F3 V617F tox) | IEC-6 cytotox cf inactive
COc1cc(NC(=O)c2ccc([N+](=O)[O-])o2)ccc1NC(=O)c1cccs1	none
Nc1ccccc1C(=O)NNC1=C(C(=O)C(F)(F)F)CCC1	IEC-6 tox 34.3 (no result: APP 5UTR inh) | IEC-6 cytotox cf inactive
O=C(CSc1nc(-c2ccco2)cc(C(F)(F)F)n1)Nc1cccnc1	IEC-6 tox 29 | IEC-6 cytotox cf inactive
CN(C)c1ccc(C(=O)c2ccccc2)cc1	none
O=C(c1cc(-c2ccccc2Cl)nc2ccc(Br)cc12)N1CCN(c2ccccn2)CC1	IEC-6 tox 46 (no result: BaF3 tox, APP 5UTR inh, Ba/F3 V617F tox) | IEC-6 cytotox cf inactive
CCC1CCCCN1C(=O)c1cc(COc2ccc3ncccc3c2)on1 (configuration not stated)	BaF3 tox 68, IEC-6 tox 23, Ba/F3 V617F tox 68 | IEC-6 cytotox cf inactive
Cc1ccc(Cn2c(C(=O)O)cc3sccc32)cc1	none
CC(C)(C)C(=O)/C(=C/c1ccc(Cl)cc1)n1cncn1	IEC-6 tox 29.1 (no result: BaF3 tox, APP 5UTR inh, Ba/F3 V617F tox) | IEC-6 cytotox cf inactive
COc1ccc(CNC(=O)CSc2nnc(C(F)(F)F)n2C)cc1	none
O=C1CCCC/C1=C/Nc1cccc(C(F)(F)F)c1	none
Cc1ccc(-c2nc3cc(N)ccc3o2)c(C)c1	none
COC(=O)c1cn(C(=O)c2ccc(C)cc2)c2ccccc12	none
CN(CCOC(=O)c1ccco1)Cc1ccccc1	IEC-6 tox 40.7 | IEC-6 cytotox cf inactive
